Most compounds without a hit are left out; they make up all but 2.3% or so of the library.
V-ATPase pHluor = regulators of yeast V-ATPase proton transport. S. cerevisiae, pHLuorin cytosolic pH fluorescence. response, % at 10 µM. 0.37% of 350,000 active; in the data active means response mostly above about 7.3%, no sharp cut-off; inactive means mostly below about 5.4%; further: actives read high
ADAM17 inh = inhibits human ADAM17; P78536; recombinant ADAM17, EDANS/DABCYL FRET peptide cleavage; inhibition, % at 6.95 µM; 0.83% of 370,000 active; AID 720648;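 active means inhibition above the mean of compounds lying between control limits plus 3 SD, set per campaign, cut at about 8.5% in these data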;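 further: 0% = DMSO-only wells as the low control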
ADAM10 inh = inhibits human ADAM10 | O14672 | recombinant ADAM10, EDANS/DABCYL FRET peptide cleavage, 3 h | inhibition, % at 7 µM | 0.62% of 370,000 active | AID 720582;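 active means inhibition above a per-campaign cutoff equal to the mean of compounds falling between control-based bounds plus 3 SD, cut at about 20% in these data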;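 further: 0% = DMSO wells while the 100% control is not disclosed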
KLK7 zymogen act = activators of human kallikrein-7 zymogen. purified proKLK7, EDANS-DABCYL substrate fluorescence; 100% is mature enzyme control, 0% vehicle. activation, % at 7 µM. P49862. 0.9% of 370,000 active;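 active means activation above the mean of all tested compounds plus 3 SD, computed per campaign excluding outliers beyond control limits, cut at about 13% in these data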
Target sequence (P49862 whole entry, looked up): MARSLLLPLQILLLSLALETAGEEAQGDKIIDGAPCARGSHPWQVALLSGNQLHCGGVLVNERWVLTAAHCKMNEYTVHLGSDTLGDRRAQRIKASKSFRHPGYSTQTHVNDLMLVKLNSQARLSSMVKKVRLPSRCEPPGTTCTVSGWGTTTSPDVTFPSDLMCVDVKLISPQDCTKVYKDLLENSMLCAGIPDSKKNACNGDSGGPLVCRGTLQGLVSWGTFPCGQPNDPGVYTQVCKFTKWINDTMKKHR
ADAM10 confirm = confirmation of inhibitors of human ADAM10 | shares compounds with ADAM10 inh | ADAM10 QFRET peptide cleavage, EDANS fluorescence | inhibition, % at 6.95 µM | 1% of 2,100 active | AID 743208;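 active means inhibition above about 20% chosen separately for each screening run, limit read from the data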;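 further: 0% = DMSO wells and 100% = marimastat wells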
ADAM17 ctr = inhibits human ADAM17 in ADAM10 exosite counter-screen; shares compounds with ADAM10 inh; ADAM17 QFRET peptide cleavage, EDANS fluorescence; inhibition, % at 6.95 µM; 0.5% of 2,100 active;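 active means mean triplicate inhibition above the solvent-only control wells' mean plus 3 SD, cut at about 12% in these data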;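 further: 0% = DMSO wells and 100% = marimastat wells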
* hit, by the source's call; . = no result shown.

SMILES | V-ATPase pHluor | ADAM17 inh | ADAM10 inh | KLK7 zymogen act | ADAM10 confirm | ADAM17 ctr
O=C(Nc1ccn(Cc2c(F)c(F)c(F)c(F)c2F)n1)c1cccc(Cn2cc([N+](=O)[O-])cn2)c1 | 0 | -5 | -6 | 0 | . | .
OCCNc1nc(Nc2ccccc2OC(F)(F)F)nc(N2CCCC2)n1 | 20 | -4 | 1 | 1 | . | .
CCCCN1CCS(=O)(=O)N(Cc2cn(Cc3ccc(C)cc3)nn2)C(C(=O)OC)C1 (stereo not given) | . | 1 | 1 | 0 | . | .
CSCC[C@H](NC(=O)OC(C)(C)C)c1nnc(SCc2ccc(F)cc2)o1 | -2 | 0 | 8 | 1 | . | .
Cc1ccccc1N=Nc1c(N)[nH]n(-c2ccccc2)c1=O | . | 3 | 4 | 0 | . | .
CCn1c(SCc2ccc(C(C)(C)C)cc2)nnc1-c1ccc(C(C)(C)C)cc1 | . | -5 | -6 | 0 | . | .
COc1cc(/C=C2\SC(=S)N(CCC(=O)Nc3cccc(O)c3)C2=O)cc(OC)c1OC | -1 | 6 | 21* | -2 | 5 | 2
C[C@@H]1CCCCO[C@@H](CN(C)C(=O)Nc2ccc(C(F)(F)F)cc2)[C@@H](C)CN([C@H](C)CO)C(=O)c2cc(NS(=O)(=O)c3ccc(Cl)cc3)ccc2O1 | . | 16* | 45* | 0 | 9 | 1
O=S1(=O)c2ccc(Br)cc2OC[C@@H](Cc2ccccc2)N1Cc1cn(CCC2OCCCO2)nn1 | . | -1 | -1 | 1 | . | .
Oc1cc2c(cc1C(c1ccc(Cl)c(Cl)c1)N1CCCC1)OCO2 (stereo not given) | 2 | 8 | 27* | 0 | 19 | 6
COc1cccc(NC(=O)C2(C)CCN2C(=O)Cc2ccc(-c3ccccc3)cc2)c1 (stereo not given) | . | 8 | 25* | 0 | 6 | 2
COc1ccc(C2NC(=S)N(Cc3ccc(Cl)cc3)C(C)=C2C(C)=O)cc1 (stereo not given) | . | 6 | 22* | 0 | 3 | 2
CCc1ccc(N2CN(Cc3cccnc3)CNC2=S)cc1 | 2 | 5 | 10 | 0 | . | .
CCCC(=O)OC[C@H]1CN(C2CCCC2)S(=O)(=O)c2c(Oc3ccc(F)cc3)cccc2O1 | . | 1 | 6 | 0 | . | .
C/C=C/COC(=O)c1[nH]c2c(c1C)C(=O)CC(c1ccc(N(C)C)cc1)C2 (stereo not given) | 0 | 5 | 65* | 0 | 6 | 1
O=C1C(=O)N(C2CCCC2)C(=O)N1Cc1c(F)cccc1Cl | 2 | -1 | 21* | 0 | 2 | 0
Cc1ccc(OCC(=O)N/N=C/c2cn(Cc3ccccc3)c3ccccc23)cc1 | 1 | 6 | 23* | 0 | 1 | 2
CCN1C(=O)[C@@H]2[C@@H](c3ccc(-c4ccc(C(C)=O)cc4)cc3)N3CCC[C@@]3(C(=O)OC)[C@@H]2C1=O | 9 | -2 | 8 | 0 | . | .
CCOC(=O)N1CCN(C(=O)C[C@H]2C[C@@]3(C(=O)OC)C(=C[C@H](C4CCCC4)O[C@@H]3C)N(Cc3cccc4ccccc34)C2=O)CC1 | . | 8 | 24* | 0 | 8 | 2
Cc1cc(SCC(=O)N/N=C/c2ccc(O)c(O)c2)c(C)cc1Br | 3 | 4 | 29* | 0 | 6 | 2
CC(=O)Nn1cc2c(c1-c1ccccc1)c(=O)n(C)c(=O)n2C | 2 | -6 | -10 | 0 | . | .
COc1cccc(/C=C2\CC3(OC(=O)c4ccc(F)cc4)CCCN2C3)c1 (stereo not given) | . | 2 | 2 | 0 | . | .
CC(C)(C)CC(C)(C)NC(=O)CSCC(=O)Nc1ccc2ccccc2c1 | 4 | 6 | 25* | 1 | 2 | 1
CCCC1=Nc2cc(C(=O)NCCCOC(C)C)ccc2Sc2ccccc21 | -1 | 8 | 21* | 0 | 7 | 2
O=C(c1cccc(Br)c1)N1CCC(Oc2cccnc2)CC1 | . | 0 | 5 | 0 | . | .
CSc1ncccc1C(=O)OCC(=O)c1ccc(S(=O)(=O)N2CCCCC2)cc1 | -4 | 3 | 14 | 0 | . | .
Cc1onc(-c2ccccc2Cl)c1C(=O)Nc1nnc(Cc2ccc(Cl)cc2)s1 | 1 | 8 | 23* | -1 | 5 | 1
